ELG1 DNA repair: blocks ELG1-dependent DNA repair in HEK293T cells; HEK293T ELG1-luciferase reporter, luminescence, 16 h; DNA damage induced by 5-fluorouridine; Potency, µM (doses to about 46.1 µM), inactives show at the highest dose activity change, negative = inhibition, actives largely listed as inhibitors; 330,000 compounds, 2.3% hits; note: % is set by controls: 0 for no effect and ±100 for the full control effect; nearly all actives have a fitted effect of over 55% in size
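DMSO vehicle served as the neutral condition. Each well held 2,000 cells given 5-fluorouridine plus compound; after 16 hr at 37 °C/5% CO2, ONE-Glo was added and luciferase measured 30 min later.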
ELG1 genotoxic: genotoxicity induction in ELG1-luciferase HEK293T cells; HEK293T ELG1-luciferase reporter, luminescence, 16 h; Potency, µM (titrated, usually from 46 µM), without a hit: at the highest dose activity change, positive = activation, most hits filed as activators; 330,000 compounds, 1.3% hits; note: % of control where 0% means no effect; nearly all actives have a fitted effect of over 60% in size
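HEK293T cells expressing luciferase-tagged ELG1 were treated with compound or DMSO for 16 hr at 37°C. Luciferase activity was then read after 30 min with ONE-Glo at room temperature; rising signal flags genetic stress.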
NPC1 prom act: activates the NPC1 promoter | Huh7 NPC1 promoter luciferase reporter, 24 h | Potency, µM (series often up to 9.22 µM), without a hit: top-dose activation, usual class: activators | 320,000 compounds, 2.4% hits | AID 485313; note: % of control where 0% means no effect; nearly all actives have a fitted effect of over 60% in size
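Cells: Huh7 expressing luciferase under the NPC1 promoter, 1500/well. Seeded 2 h, compound added, incubated 24 h at 37 °C. Luciferase reagent, 10 min ambient, then luminescence.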
Rab9 promoter act: activates the Rab9 promoter. Huh7 Rab9 promoter-luciferase reporter, luminescence, 24 h. Potency, µM (top dose mostly 9.22 µM), inactives show at the top dose activation, negative = inhibition, usual class: activators. 320,000 compounds, 2.8% hits. AID 485297; note: % of control where 0% means no effect; nearly all actives have a fitted effect of over 60% in size
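Promoter activation is measured as luciferase luminescence in Huh7 cells stably transfected with a Rab9 promoter–luciferase construct, following 24 h compound exposure at 37 °C and 10 min reagent incubation at ambient temperature.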
SMN2 splice up: enhancers of SMN2 splice variant expression | HEK293 SMN2-luciferase splicing reporter, luminescence, 30-36 h | Potency, µM (titrated, usually from 46.1 µM), inactives show top-dose activity change, positive = activation, most hits filed as activators | 210,000 compounds, 2.8% hits | AID 1458; note: % of control where 0% means no effect; nearly all actives have a fitted effect of over 55% in size
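HEK293 cells carry an SMN2 […]–luciferase reporter in which exon 7 inclusion puts luciferase in frame. Cells were plated 10-12 h before compound addition, then incubated 30-36 h at 37C. ONE-Glo luminescence was read; sodium butyrate at 4.5 mM final served as control.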
FLuc modulator: counter-screen for miR-21 project: firefly luciferase inhibitors or activators | P08659 | purified FLuc, Km substrates, luminescence inhibition | Potency, µM (titrated, usually from 57.5 µM), for inactives: at the top dose activity change, negative = inhibition, hits mostly inhibitors | 360,000 compounds, 6.9% hits;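 note: plate controls were vehicle for no effect and reference inhibitor for full effect; nearly all actives have a fitted effect of over 55% in size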
Target sequence (P08659 whole entry, looked up): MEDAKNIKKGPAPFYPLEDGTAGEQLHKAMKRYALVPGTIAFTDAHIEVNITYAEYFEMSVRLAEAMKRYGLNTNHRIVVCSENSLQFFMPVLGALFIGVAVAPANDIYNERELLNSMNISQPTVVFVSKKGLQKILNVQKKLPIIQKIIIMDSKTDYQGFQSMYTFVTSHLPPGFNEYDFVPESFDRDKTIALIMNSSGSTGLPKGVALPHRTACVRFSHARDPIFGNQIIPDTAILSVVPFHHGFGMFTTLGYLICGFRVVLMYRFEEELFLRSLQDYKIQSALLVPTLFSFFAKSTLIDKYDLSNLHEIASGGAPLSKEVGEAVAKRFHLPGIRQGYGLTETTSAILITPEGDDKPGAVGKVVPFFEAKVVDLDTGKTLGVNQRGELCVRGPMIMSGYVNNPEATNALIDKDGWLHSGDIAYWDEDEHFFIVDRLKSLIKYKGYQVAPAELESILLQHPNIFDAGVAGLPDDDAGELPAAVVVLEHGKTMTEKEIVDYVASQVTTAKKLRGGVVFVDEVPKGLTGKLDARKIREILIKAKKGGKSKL
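Biochemical qHTS of compounds, final roughly 60 µM downward over six points, against 10 nM purified firefly luciferase using Km concentrations of substrates (10 uM D-luciferin, 10 uM ATP) in Tris acetate pH 7.5 buffer; luminescence output.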
The depositor's hits bear a star; ? = inconclusive; · = no result shown. Hits are enriched below; roughly 9.3% of the tested compounds scored in any of these assays. Calls come from the whole dose curve; as a rule, active = well fitted curve in the direction sought with a large enough effect; inconclusive = small, poorly fitted or top-dose-only effect, or another doubt; inactive = no such curve, though single readings can be large; an effect the other way counts as inactive or inconclusive. Potency is the fitted concentration of half-maximal effect.

SMILES	ELG1 DNA repair	ELG1 genotoxic	NPC1 prom act	Rab9 promoter act	SMN2 splice up	FLuc modulator
Cc1noc(/C=C/c2ccccc2F)c1S(=O)(=O)N1CCC(C(=O)NCC(C)c2ccccc2)CC1 (configuration not stated)	·	·	·	·	·	0%
CCNS(=O)(=O)c1ccc(NC(=O)Nc2ccccc2OC)cc1	?	8%	2%	-1%	·	17µM*
Cc1ccc(/C=C/C(=O)OCC(=O)c2ccc3c(c2)NC(=O)CO3)o1	12µM*	-4%	·	·	·	·
CCOC(=O)CC(=O)CSc1nc(-c2cccnc2)ccc1C#N	?	?	3%	2%	18%	?
Cc1ccc2c(c1)nnn2C1CCN(C(=O)NC23CC4CC(CC(C4)C2)C3)CC1	?	-4%	-3%	-2%	-3%	5%
Cc1cc(N2CCN(c3cccc(C)c3C)CC2)nc(-c2ccccc2)n1	-19%	-5%	-3%	-2%	-8%	1%
CNC(=O)c1ccsc1NC(=O)c1sc2ccccc2c1Cl	?	15%	?	?	13µM*	3.8µM*
CCOC(=O)c1ccc(N2C(=O)CC(C)(CC)CC2=O)cc1	-2%	-1%	-2%	-8%	·	2%
O=C(COc1ccccc1Br)N1CCN(C(=O)c2cccs2)CC1	-2%	4%	-2%	3%	·	·
CCC(Sc1nnc(C)s1)C(=O)Nc1nccs1 (configuration not stated)	?	-1%	-2%	2%	-6%	0%
CN(C)c1ccc(CNc2ccccn2)cc1	?	?	?	?	·	13µM*
c1ccc(CSc2ccc(-c3cccs3)nn2)cc1	?	?	3.2µM*	2.8µM*	16µM*	1.9µM*
COc1ccc(-c2cc3nc(C)c(CCC(=O)NCc4ccc(F)cc4)c(C)n3n2)c(OC)c1	26µM*	-10%	-3%	-2%	53%	-2%
O=C(NCCCO)c1ccc2[nH]c3ccccc3c2c1	?	11%	1%	1%	12%	24µM*
CCOC(=O)c1c(C)[nH]c(CCC(=O)Nc2ccc(C)c(F)c2)c1C	·	·	·	·	·	3%
O=C1c2ccccc2C(O)N1c1cccnc1 (configuration not stated)	12%	1%	0%	-9%	2%	-2%
Cc1ccc2[nH]c3c(Cl)ncnc3c2c1	?	0%	-6%	-3%	·	-15%
O=C(Nc1ccc(C(=O)N2CCN(c3ccc(Cl)cc3)CC2)cc1)c1nsc2ccccc12	·	·	·	·	·	1.1µM*
Cc1ccc(-c2nc(-c3ccccn3)no2)cc1	?	-7%	-28%	0.0002µM*	·	0.085µM*
O=C1c2[nH]nc(-c3ccccc3O)c2C(c2ccc(Cl)cc2)N1Cc1ccco1 (configuration not stated)	·	·	·	·	4%	-17%
O=C(COc1cccc(NC(=O)c2ccco2)c1)c1ccccc1	?	0%	7%	10%	-32%	17µM*
COc1ccc(NC(=O)CSC2CCCCC2)cc1	?	?	3.2µM*	3.5µM*	16%	12µM*
O=C(Nc1ccccc1)C(=O)Nc1ccccn1	?	?	?	0.45µM*	4.5µM*	1.7µM*
COc1ccc(C2(C)NC(=O)N(CC(=O)Nc3ccc4ccccc4c3)C2=O)cc1OC (configuration not stated)	?	-7%	-1%	-1%	·	2%
Cc1[nH]n(-c2ccccc2)c(=O)c1/C=N/NC(=O)COc1ccccc1[N+](=O)[O-]	2%	10%	1%	-8%	-99%	21µM*
SMILES	ELG1 DNA repair	ELG1 genotoxic	NPC1 prom act	Rab9 promoter act	SMN2 splice up	FLuc modulator
Cc1c(C)n(C(=O)CSc2ncn[nH]2)c2ccccc12	1%	1%	0%	-5%	7%	7%
CNC(=O)c1c(NC(=O)c2nc3ccccc3s2)sc2c1CCC2	?	4.6µM*	?	2µM*	13µM*	5.4µM*
COc1cccc2sc(Nc3nnc(-c4ccc(F)cc4)o3)nc12	14%	?	-3%	-9%	6%	24µM*
O=C(N/N=C/c1ccc(Cl)cc1Cl)c1cccc(N2CCCC2=O)c1	15%	0%	13%	7%	·	6.7µM*
Cc1cc(=O)oc2cc(OCC(=O)N3CCCC3)ccc12	17%	3%	·	·	·	·
Cc1c(C)c2ccc(OC(C)C(=O)N3CC[C@@]4(O)CCCC[C@H]4C3)cc2oc1=O (some centres not stated)	24%	12%	-1%	-6%	·	0%
N[C@H](COP(=O)(O)O)C(=O)O	·	·	·	·	-1%	·
CCOC(=O)c1cc2c(=O)n3ccccc3nc2n(CCOC)c1=NC(=O)c1cc2ccccc2o1	·	·	·	·	8%	-1%
Cc1c(O)nc(SCC(=O)Nc2nccs2)n(-c2ccccc2F)c1=O	13%	0%	-2%	-7%	·	-5%
CCc1nnc(NC(=O)/C=C/c2ccco2)s1	?	?	?	1.8µM*	13µM*	?
Oc1ccc(-c2n[nH]c(=S)n2-c2ccc3c(c2)OCCO3)c(O)c1	3.7µM*	-9%	-5%	-23%	-84%	?
O=C(COC(=O)c1nc(Cl)ccc1Cl)NCc1ccccc1	?	4%	3%	-1%	-4%	6%
